Assay outcomes as filed in PubChem.
EZH2 inh: EZH2 (human) methyltransferase inhibition; PRC2 H3K27 methylation, DELFIA TRF, 1 h; inhibition, % at 12.5 µM; 57,000 compounds, 0.35% hits;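 active = mean inhibition of replicates at least 50% and every single replicate also reaching 50%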;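 also: dimethyl H3K27 on biotinylated H3 21-44 peptide detected by antibody; plate controls were median neutral control wells for no effect and median positive control wells for full effect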
* = called active by the depositor. Many of the other results were omitted from the sample, so hits are more common in it than they were.

SMILES | EZH2 inh
COC(=O)C1=COC(O[C@@H]2O[C@H](CO)[C@@H](O)[C@H](O)[C@H]2O)[C@@H]2[C@@](C)(O)[C@@H](OC(=O)/C=C\c3ccccc3)C[C@]12O (stereo partly specified) | 22
O=C(O)c1cccc(NC(=O)c2cc(S(=O)(=O)N3CCOCC3)c(Cl)cc2Cl)c1 | 10
Cc1ccc(NC(=O)COc2ccc(Cl)cc2C)c([N+](=O)[O-])c1 | 8
CC1CC(=O)[C@]2(C)CC[C@]3(C)C(C(=O)C(O)C4[C@@]5(C)CC[C@H](O)C(C)(C(=O)O)C5CC[C@]43C)C2C1C (stereo partly specified) | 70*
Cc1c(NC(=O)CCN2C(=O)c3ccccc3C2=O)cccc1C(=O)O | 3
